TDP1 inh = inhibitors of human tyrosyl-DNA phosphodiesterase TDP1 | Q9NUW8 | recombinant TDP1, AlphaScreen DNA substrate cleavage | Potency, µM (series often up to 130 µM), most hits filed as inhibitors | hit rate 0.28% among 350,000 | AID 485290; note: nearly all actives have a fitted effect of over 40% in size
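Here, a 5' biotin and 3' phosphotyrosine-FITC DNA oligonucleotide reports Tdp1 activity: intact substrate bridges AlphaScreen beads, while cleavage leaves a 3' phosphate and drops signal. All incubations at room temperature.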
BLM inh = Bloom syndrome helicase (human) inhibition; hit rate 0.2% among 350,000; P54132; Potency, µM (series often up to 56.1 µM), usual class: inhibitors; recombinant BLM DNA unwinding, fluorescence dequenching; note: nearly all actives have a fitted effect of over 35% in size
RECQ1 inh = blocks DNA unwinding by human RECQ1; P46063; hit rate 0.54% among 240,000; RECQ1 DNA unwinding, red fluorescence kinetic read; AID 2549; Potency, µM (highest dose often 57.3 µM), hits mostly inhibitors; note: nearly all actives have a fitted effect of over 30% in size
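RECQ1T1 50 nM; forked duplex (20 bp + 30-nt ss tails) 200 nM, ATP 2 mM final; pH 8.0, 2 mM MgCl2, 2.5 ug/ml poly(dI-dC); 15 min compound preincubation; discontinuous kinetic read over 2 h at RT.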
APE1 inh = blocks human APE1 abasic DNA cleavage; P27695; recombinant APE1, TAMRA/BHQ-2 abasic DNA cleavage fluorescence; Potency, µM (series often up to 65.8 µM), actives largely listed as inhibitors; hit rate 0.35% among 350,000; AID 2517; note: nearly all actives have a fitted effect of over 55% in size
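APE1 at 0.75 nM preincubated 15 min at room temperature with compound. Reaction then started with 50 nM double-stranded THF-abasic substrate labelled with TAMRA/BHQ-2, and 525/598 nm fluorescence read kinetically. Activity taken as third-minus-first read difference, normalized to DMSO and NSC13755 controls.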
FEN1 inh-1 = inhibitors of human flap endonuclease 1; P39748; Recombinant FEN1 flap cleavage, fluorescence, 15 min; Potency, µM (titrated, usually from 114 µM), actives largely listed as inhibitors; hit rate 0.35% among 390,000; AID 588795; note: nearly all actives have a fitted effect of over 65% in size
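Nuclease activity of 10 nM FEN1 was measured after 15 min of room-temperature exposure to titrated compounds, by adding 50 nM flap substrate and reading plates at 0 and 15 min.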
FEN1 inh-2 = confirmation of human FEN1 inhibitors. shares compounds with FEN1 inh-1. FEN1 flap cleavage, TAMRA/BHQ2 fluorogenic DNA substrate. Potency, µM, usual class: inhibitors. hit rate 79% among 880. AID 720498; note: nearly all actives have a fitted effect of over 60% in size
Each line names hits and unclear results; the compound was inactive in the other large screens (follow-up assays come after a bar, where shown). The list is not random: actives were taken first. Their share in the collection is about 0.92%. Calls come from the whole dose curve; as a rule, active = well fitted curve in the direction sought with a large enough effect; inconclusive = small, poorly fitted or top-dose-only effect, or another doubt; inactive = no such curve, though single readings can be large; an effect the other way counts as inactive or inconclusive.

COc1cccc2c1C(=O)c1c(O)c3c(c(O)c1C2=O)CC(O)(C(C)=O)CC3OC1CC(N(C)C)C(O)C(C)O1 (configuration not stated)	FEN1 inh-1 32µM (no result: TDP1 inh, BLM inh, RECQ1 inh, APE1 inh) | FEN1 inh-2 38
O=C(O)c1cn(C2CC2)c2cc(N3CCN(S(=O)(=O)c4ccc5c(c4)OCCO5)CC3)c(F)cc2c1=O	FEN1 inh-1 inconclusive | FEN1 inh-2 43
Cc1ccc(O/C=C2/Nn3c(nnc3-c3cc(-c4ccccc4)n[nH]3)S2)cc1	none (no result: BLM inh, RECQ1 inh, APE1 inh)
CC(C)N1CCC(N2CCN(C3CCCC3)CC2CCO)CC1 (configuration not stated)	none
C=C(C(=O)C(C)(C)O)C(O)c1ccc([N+](=O)[O-])cc1 (configuration not stated)	none (no result: FEN1 inh-1)
CCN(CC)CCCNC(=O)c1cc2c(-c3cccc(OC)c3)nn(C)c2s1	FEN1 inh-1 inconclusive (no result: TDP1 inh, RECQ1 inh) | FEN1 inh-2 inconclusive
O=C(O)CSc1nc2sc3c(c2c(=O)n1Cc1ccccc1)CCCCC3	none (no result: TDP1 inh, RECQ1 inh)
O=C(O)C1CSC(c2ccncc2)N1 (configuration not stated)	none
O=C(C[n+]1ccccc1)c1ccc(O)c(O)c1	none (no result: TDP1 inh, BLM inh, RECQ1 inh, APE1 inh)
CCCCC/C=C\C/C=C\C/C=C\C/C=C\CCCCCC(=O)NC(C)C(=O)O (configuration not stated)	none (no result: FEN1 inh-1)
O=C(O)COc1ccccc1C=NNc1ccc([N+](=O)[O-])cc1S(=O)(=O)Nc1ccc(Cl)cc1	none (no result: BLM inh, RECQ1 inh) | FEN1 inh-2 76
O=C(O)c1ccccc1-c1c2cc(I)c(=O)c(I)c-2oc2c(I)c(O)c(I)cc12	BLM inh 28µM, RECQ1 inh 22µM, APE1 inh 25µM, FEN1 inh-1 40µM | FEN1 inh-2 38
CC(C)=CCC1=C(OCC(=O)O)C(=O)c2ccccc2C1=O	BLM inh inconclusive, FEN1 inh-1 inconclusive | FEN1 inh-2 38
Cc1ccc(NC(=O)CSc2nc(-c3ccc(C(C)(C)C)cc3)nc3cc(=O)[nH]n23)cc1C	none (no result: RECQ1 inh, APE1 inh)
COc1ccc(NS(=O)(=O)c2cc([N+](=O)[O-])ccc2NN=Cc2ccccc2OCC(=O)O)cc1	none (no result: BLM inh, RECQ1 inh)
CCOC(=O)C1Oc2ccccc2C(c2ccccc2)=C1C(C)=O (configuration not stated)	none (no result: FEN1 inh-1)
O=C(CCN1C(=O)/C(=C/c2ccc(Cl)cc2)SC1=S)Nc1ccc(C(=O)O)cc1	APE1 inh inconclusive (no result: TDP1 inh, RECQ1 inh)
O=C(CCN1C(=O)/C(=C/c2ccco2)SC1=S)Nc1ccc(C(=O)O)c(O)c1	APE1 inh 21µM, FEN1 inh-1 35µM (no result: TDP1 inh, RECQ1 inh) | FEN1 inh-2 85
CCCCN(CC)CCCNC(=O)c1cc2c(-c3ccc(OC)c(OC)c3)nn(C)c2s1	FEN1 inh-1 35µM (no result: RECQ1 inh) | FEN1 inh-2 34
CC[C@@]1(O)C[C@H](O[C@H]2C[C@@H](N(C)C)[C@@H](O[C@H]3C[C@@H](O)[C@@H](O[C@H]4CCC(=O)[C@@H](C)O4)[C@@H](C)O3)[C@@H](C)O2)c2c(cc3c(c2O)C(=O)c2c(O)cccc2C3=O)[C@H]1C(=O)OC	none (no result: TDP1 inh, RECQ1 inh, APE1 inh, FEN1 inh-1)
O=C(COc1ccccc1C(=O)OCC(=O)N1CCOCC1)Nc1ccc(Br)cc1	none (no result: TDP1 inh, BLM inh, RECQ1 inh, APE1 inh)
COc1cc2c(Cc3ccccc3)cncc2cc1O	none (no result: TDP1 inh, BLM inh, RECQ1 inh, APE1 inh) | FEN1 inh-2 inconclusive
COc1ccc(S(=O)(=O)N2CCN(C(=O)c3ccc([N+](=O)[O-])o3)CC2)cc1	TDP1 inh 45µM (no result: RECQ1 inh) | FEN1 inh-2 76
COc1ccc(S(=O)(=O)N2CCN(C(=O)c3cc4c(s3)CCC4)CC2)cc1	APE1 inh 2.7µM, FEN1 inh-1 45µM (no result: TDP1 inh, BLM inh, RECQ1 inh) | FEN1 inh-2 76
Clc1ccc2nc(Nc3ccccc3Cl)nc(-c3ccccc3)c2c1	none (no result: RECQ1 inh, APE1 inh)
COc1ccc(/C=C/C(=O)OCCC(C)C)cc1	none (no result: TDP1 inh, FEN1 inh-1)
CCn1ncc(Br)c1C(=O)Nc1ccc(OC(F)(F)F)cc1	none (no result: TDP1 inh, RECQ1 inh)
Cc1c(CCC(=O)O)c(=O)oc2c(C)c3occ(-c4ccc(Br)cc4)c3cc12	APE1 inh inconclusive (no result: TDP1 inh, RECQ1 inh) | FEN1 inh-2 inconclusive
O=C(CCN1C(=O)/C(=C\c2cccs2)SC1=S)Nc1ccc(C(=O)O)cc1	FEN1 inh-1 inconclusive (no result: RECQ1 inh) | FEN1 inh-2 67
Cc1o[nH]c(=O)c1CCC(N)C(=O)O (configuration not stated)	none (no result: BLM inh, FEN1 inh-1)
CCCCc1ccc(C(=O)N/C(=C\c2ccc(C)cc2)C(=O)NC2CCCCC2)cc1	none (no result: RECQ1 inh, APE1 inh)
Oc1ccc(/C=N/Nc2nc(-c3cccnc3)nc3ccccc23)c(O)c1	APE1 inh inconclusive
Cc1ccc(S(=O)(=O)N2CCN(c3nc(-c4ccc(CN5CCOCC5)s4)nc4ccccc34)CC2)cc1	none (no result: TDP1 inh, BLM inh, RECQ1 inh, APE1 inh)
O=C(O)/C=C/c1cn(-c2ccccc2)nc1-c1ccc(-c2ccc([N+](=O)[O-])cc2)o1	BLM inh inconclusive, FEN1 inh-1 inconclusive | FEN1 inh-2 76
COc1ccc(C2C=C3CNS(=O)(=O)C3CC2OC(=O)c2ccc(C(F)(F)F)cc2)cc1 (configuration not stated)	none
CCc1nnc(SCc2nc(-c3ccccc3F)oc2C)c2cc3sccc3n12	none (no result: RECQ1 inh, APE1 inh)
COc1cccc(CNC(=O)CSc2ccc(-c3sc(-c4ccccc4)nc3C)nn2)c1	none (no result: RECQ1 inh, APE1 inh)
Cc1nc(Nc2ccncc2)c2oc3ccccc3c2n1	FEN1 inh-1 45µM | FEN1 inh-2 43
CCN(CC)CCCNC(=O)c1cc2c(Cl)nc3ccccc3c2s1	FEN1 inh-1 45µM | FEN1 inh-2 67
O=C(O)CCCCCN1C(=O)/C(=C/c2cn(-c3ccccc3)nc2-c2cccs2)SC1=S	none (no result: TDP1 inh, BLM inh, RECQ1 inh, APE1 inh)

Compound activity: PubChem BioAssay, National Center for Advancing Translational Sciences (NCATS)
